Among the data in PubChem BioAssay are composite z-score and z-score values, retold here.

Assay [1] relates to Wnt5a (protein binding on small-molecule microarray). As to the kind of experiment: small molecules binding Wnt5a protein – biophysical, small-molecule microarray, 635/667 nm fluorescence, primary screen (AID 1142).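 Also: fluorescence read at 667 nm with signal to noise per printed feature.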 The conditions noted are these: 635 nm fluorescence, higher = more signal.
A short description of assay [2]: ATP-based viability of Huh7 replicon cells – cell-based, CellTiter-Glo luminescence, basal, 48 h, cytotoxicity control for HCV replication inhibitor project, primary screen (AID 1143).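 Also: Huh7 hepatoma cells carrying a hepatitis C replication reporter with no stimulus; test concentration not given here.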 The conditions noted are these: higher = more signal, called active from +8 up or from −8 down. (A replicon is a self-replicating genome or part of one, used to study replication in cells.)

Assay [3] is described as follows: Pseudomonas biofilm growth suppression – PAO1 strain, BacTiter-Glo luminescence, LB-PBS, primary screen (AID 1144). To be noted: P. aeruginosa PAO1 biofilm, 12 h, higher = more signal.
Assay [4] can be described thus: basal CRE-LacZ reporter activity in PC12 – cell-based, unstimulated, primary screen (AID 1145). The conditions noted are these: no forskolin, luminescence, 4.5 h, higher = more signal, called active from +8 up or from −8 down.
Assay [5] can be described thus: forskolin-driven CRE-LacZ activity in PC12 – cell-based, CRE-LacZ reporter, forskolin-stimulated, primary screen (AID 1146).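 Also: PC12 cells with 6xCRE LacZ reporter stimulated by forskolin 10 µM; beta-galactosidase reporter signal reflecting CREB driven transcription.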 The conditions noted are these: luminescence, 4.5 h, higher = more signal, called active from +8 up or from −8 down.
Assay [6] concerns the target Streptavidin (Streptomyces avidinii) (UniProt P22629). As to the kind of experiment: compounds binding control protein streptavidin – biophysical, small-molecule microarray, 635/667 nm fluorescence, artefact control for SMM compound annotation, primary screen (AID 1147).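 Also: signal reflects streptavidin binding to arrayed compounds as a control protein.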 The conditions noted are these: higher = more signal.
Assay [7] is described as follows: probe aInhba binding on compound microarray – biochemical, small-molecule microarray, 635/667 nm fluorescence, primary screen (AID 1148).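 Also: score merges 667nm spot fluorescence with signal-to-noise for antibody binding to printed compounds.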 To be noted: higher = more signal.
For assay [8], the target named is Torsin-1A (Homo sapiens) (UniProt O14656). As to the kind of experiment: TOR1A wild-type binding on microarray – cell lysate, small-molecule microarray, lysate, 635/667 nm, primary screen (AID 1149). To be noted: COS7 hTOR1A-WT lysate, 635 nm fluorescence, higher = more signal.
Torsin-1A (Homo sapiens), sequence (O14656 whole entry, looked up): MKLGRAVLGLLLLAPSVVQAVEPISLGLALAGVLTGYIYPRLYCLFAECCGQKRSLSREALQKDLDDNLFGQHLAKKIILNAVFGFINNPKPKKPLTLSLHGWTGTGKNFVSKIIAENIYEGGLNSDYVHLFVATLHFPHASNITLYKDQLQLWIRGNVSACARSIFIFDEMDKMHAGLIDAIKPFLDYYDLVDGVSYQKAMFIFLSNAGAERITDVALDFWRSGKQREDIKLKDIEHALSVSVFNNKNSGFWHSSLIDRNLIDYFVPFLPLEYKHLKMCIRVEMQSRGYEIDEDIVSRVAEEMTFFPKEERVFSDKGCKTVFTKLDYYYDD
Assay [9] has the same target. As to the kind of experiment: torsin A mutant lysate binding on microarrays – cell lysate, small-molecule microarray, COS7 lysate, 635/667 nm fluorescence, primary screen (AID 1150).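 Also: score pools 667 nm emission and signal to noise measuring lysate protein binding.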 To be noted: COS7 hTOR1A mutant lysate, 635 nm fluorescence, higher = more signal.
Assay [10] concerns Sonic hedgehog protein (Shh). As to the kind of experiment: Sonic hedgehog microarray binding compounds – biochemical, small-molecule microarray, 635/667 nm fluorescence, primary screen (AID 1151).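 Also: Shh protein binding to compounds spotted on small-molecule microarray slides; score combines spot fluorescence intensity with signal-to-noise across triplicate slides.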 The conditions noted are these: 635 nm fluorescence, higher = more signal.
A short description of assay [11]: optical density shifts of acrAB sulA E. coli – strain DRC41, OD650, 48 h, E. coli filamentation inducer project, primary screen (AID 1152).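 Also: E. coli MC1000 strain DRC41 lacking acrAB efflux pump and sulA.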 The conditions noted are these: higher = more signal, called active from +8 up or from −8 down.
The nature of assay [12]: probe aLefty1 binding on compound microarray – biochemical, small-molecule microarray, 635/667 nm fluorescence, primary screen (AID 1153).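 Also: score merges spot fluorescence with signal-to-noise ratio from the scanned slide images.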 To be noted: higher = more signal.
The nature of assay [13]: plasmodial surface anion channel blockers, osmotic lysis – cell-based, P. falciparum Indochina, OD700, 1 h, primary screen (AID 1154). The conditions noted are these: P. falciparum Indochina infected RBC osmotic lysis, higher = more signal, called active from +8 up or from −8 down.
Assay [14] is described as follows: plasmodial surface anion channel blockers, osmotic lysis – cell-based, P. falciparum Indochina, OD700, 2 h, primary screen (AID 1155).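 Also: lysis reports solute entry through the parasite surface anion channel PSAC.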 To be noted: P. falciparum Indochina infected erythrocytes, higher = more signal, called active from +8 up or from −8 down.
Assay [15] can be described thus: changes in parasitized red cell lysis, either direction – P. falciparum Indochina, OD700, 3 h, PSAC antagonist project, primary screen (AID 1156). The conditions noted are these: P. falciparum-infected erythrocytes, osmotic lysis, higher = more signal, called active from +8 up or from −8 down.
A short description of assay [16]: plasmodial surface anion channel blockers, osmotic lysis – cell-based, P. falciparum Indochina, OD700, 18 h, primary screen (AID 1157). To be noted: P. falciparum Indochina infected erythrocytes, osmotic lysis OD700, 18 h; higher = more signal, called active from +8 up or from −8 down.
A short description of assay [17]: S6 kinase pathway phospho-S6 level changes – cell-based, A549, cytoblot, luminescence, serum-stimulated, primary screen (AID 1158).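 Also: serum-stimulated A549 lung adenocarcinoma cells; signal is phosphorylated S6 detected by cytoblot immunostaining with HRP secondary.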 The conditions noted are these: 5 h, higher = more signal.
Assay [18] addresses NADPH oxidase 2 (Homo sapiens) (UniProt P04839). As to the kind of experiment: compounds shifting NOX2 Amplex Red fluorescence – cell-based, HEK293-NOX2, PMA-stimulated, NOX inhibitor project, primary screen (AID 1159). Also: test concentration not given here. To be noted: 45 min, higher = more signal, called active from +8 up or from −8 down.
For assay [19], the target named is NADPH oxidase 4 (Homo sapiens) (UniProt Q9NPH5). As to the kind of experiment: compounds shifting NOX4 Amplex Red fluorescence – cell-based, HEK293-NOX4, tetracycline-induced, NOX inhibitor project, primary screen (AID 1160). The conditions noted are these: HEK293-NOX4, Amplex Red H2O2 fluorescence, 45 min; higher = more signal, called active from +8 up or from −8 down.
NADPH oxidase 4 (Homo sapiens), sequence (Q9NPH5 whole entry, looked up): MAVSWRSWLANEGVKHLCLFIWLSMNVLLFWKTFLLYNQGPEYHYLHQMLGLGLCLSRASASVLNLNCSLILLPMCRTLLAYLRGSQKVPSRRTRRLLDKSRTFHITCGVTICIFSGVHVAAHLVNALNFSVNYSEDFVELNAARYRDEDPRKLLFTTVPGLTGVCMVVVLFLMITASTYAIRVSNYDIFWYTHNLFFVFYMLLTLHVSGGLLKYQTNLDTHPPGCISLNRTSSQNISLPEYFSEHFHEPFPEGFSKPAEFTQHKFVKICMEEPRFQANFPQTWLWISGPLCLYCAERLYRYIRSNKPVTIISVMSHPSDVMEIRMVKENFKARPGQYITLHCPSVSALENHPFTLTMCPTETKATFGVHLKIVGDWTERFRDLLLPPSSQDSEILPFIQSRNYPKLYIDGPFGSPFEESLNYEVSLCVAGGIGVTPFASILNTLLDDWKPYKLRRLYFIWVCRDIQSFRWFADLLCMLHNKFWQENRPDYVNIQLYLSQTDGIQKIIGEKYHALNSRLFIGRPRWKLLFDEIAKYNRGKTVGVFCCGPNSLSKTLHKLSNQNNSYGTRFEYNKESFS

The target of assay [20] is NADPH oxidase 5 (Homo sapiens) (UniProt Q96PH1). As to the kind of experiment: compounds shifting NOX5 Amplex Red fluorescence – cell-based, HEK293-NOX5, NOX inhibitor project, primary screen (AID 1161). The conditions noted are these: HEK293-NOX5, ionomycin, 45 min, higher = more signal.
NADPH oxidase 5 (Homo sapiens), sequence (Q96PH1 whole entry, looked up): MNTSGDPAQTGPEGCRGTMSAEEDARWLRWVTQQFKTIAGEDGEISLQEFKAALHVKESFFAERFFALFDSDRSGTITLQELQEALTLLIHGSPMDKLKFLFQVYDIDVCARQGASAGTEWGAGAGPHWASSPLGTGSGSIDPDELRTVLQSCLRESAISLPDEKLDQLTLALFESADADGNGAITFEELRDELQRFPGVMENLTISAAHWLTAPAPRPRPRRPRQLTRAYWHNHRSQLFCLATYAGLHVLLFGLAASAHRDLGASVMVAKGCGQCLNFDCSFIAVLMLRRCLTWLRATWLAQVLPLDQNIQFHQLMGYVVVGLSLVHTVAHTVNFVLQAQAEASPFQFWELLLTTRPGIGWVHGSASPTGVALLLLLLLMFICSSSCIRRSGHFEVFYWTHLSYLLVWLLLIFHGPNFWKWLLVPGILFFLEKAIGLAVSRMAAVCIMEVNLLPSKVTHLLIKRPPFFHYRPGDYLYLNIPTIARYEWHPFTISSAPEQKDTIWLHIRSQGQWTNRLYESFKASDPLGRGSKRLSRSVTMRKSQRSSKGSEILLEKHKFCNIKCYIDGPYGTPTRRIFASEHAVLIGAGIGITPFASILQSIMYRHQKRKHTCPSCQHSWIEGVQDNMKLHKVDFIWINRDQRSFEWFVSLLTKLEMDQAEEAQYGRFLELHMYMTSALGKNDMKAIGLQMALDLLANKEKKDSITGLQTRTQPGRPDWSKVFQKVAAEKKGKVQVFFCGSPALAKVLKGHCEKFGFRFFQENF

The source made the active and inactive calls. Unless noted, no rule for the calls is given here.

NADPH oxidase 2 (Homo sapiens), sequence (P04839 whole entry, looked up): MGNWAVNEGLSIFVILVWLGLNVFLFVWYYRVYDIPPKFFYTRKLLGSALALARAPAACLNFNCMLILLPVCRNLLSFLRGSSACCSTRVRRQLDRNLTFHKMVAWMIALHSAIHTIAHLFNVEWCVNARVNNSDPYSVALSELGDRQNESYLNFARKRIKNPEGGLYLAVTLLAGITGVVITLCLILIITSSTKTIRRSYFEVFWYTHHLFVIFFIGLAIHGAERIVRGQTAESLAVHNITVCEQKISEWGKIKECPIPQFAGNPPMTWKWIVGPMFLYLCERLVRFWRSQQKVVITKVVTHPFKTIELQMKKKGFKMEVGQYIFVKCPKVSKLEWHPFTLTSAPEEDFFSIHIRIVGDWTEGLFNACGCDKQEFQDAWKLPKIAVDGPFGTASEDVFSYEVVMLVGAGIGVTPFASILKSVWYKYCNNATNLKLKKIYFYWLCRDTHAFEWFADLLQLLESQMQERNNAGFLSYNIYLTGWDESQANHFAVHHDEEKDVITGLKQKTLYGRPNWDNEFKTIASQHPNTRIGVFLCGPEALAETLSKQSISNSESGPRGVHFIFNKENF
Streptavidin (Streptomyces avidinii), sequence (P22629 whole entry, looked up): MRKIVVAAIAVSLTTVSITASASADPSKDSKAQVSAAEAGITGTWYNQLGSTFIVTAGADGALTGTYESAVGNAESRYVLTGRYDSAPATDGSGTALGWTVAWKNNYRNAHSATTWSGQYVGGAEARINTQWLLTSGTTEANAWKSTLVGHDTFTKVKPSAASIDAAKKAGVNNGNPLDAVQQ

Take `COC(=O)[C@H](C)NC(=O)CCC1CC(OC(=O)NCc2ccc3c(c2)OCO3)CC2(CCCC(COC(=O)NCCCN3CCCC3=O)O2)O1` (stereo not given in full): the composite z-score in assay [1] amounted to 0.151; in assay [6], 0.53; in assay [7], 0.111; in assay [8], 0.447; in assay [9], 0.323; in assay [10] it was 0.78. The molecule also returned a composite z-score in [12] of 0.0326. In addition, the z-score in assay [2] is -0.849 (inactive); in [3], -0.202 (inactive); in assay [4], 0.108 (inactive); in assay [5], 0.833 (inactive); in assay [11] it was -0.37 (inactive); in assay [13] it was -0.881 (inactive). For the same molecule, the z-score was 0.136 (inactive) in [14]; -0.257 (inactive) in [15]; -0.169 (inactive) in [16]; 0.0031 in assay [17]; 1.1 (inactive) in [18]; -1.51 (inactive) in [19]. The z-score in [20] was -1.74.
With `CCN(CC)CC(O)CN1CCCCc2nc(C)c(C)cc21` (stereo not given), the composite z-score was 0.0321 in assay [1]; 0.551 in [6]; -0.183 in assay [7]; 0.57 in [8]; 0.029 in assay [9]; 0.261 in assay [10]. Besides, the composite z-score in assay [12] was -0.0544. Moreover, the z-score in assay [2] was -1.1 (inactive); in [3], -1.67 (inactive); in assay [4], -0.161 (inactive); in assay [5], -0.71 (inactive); in assay [11] it was 0.219 (inactive); in [13], -0.446 (inactive). Further, the z-score in [14] was -1.31 (inactive); in assay [15] it was 0.273 (inactive); in assay [16], -1.55 (inactive); in [17] it was 1.43; in assay [18], 0.776 (inactive); in [19], -0.622 (inactive). In addition, the z-score in assay [20] stood at 0.419.
Regarding `CCOC(=O)NN=C1C[C@@H](O)[C@@H](O)[C@@H]2[C@@H]3C(=O)N(CC)C(=O)[C@@H]3CC[C@H]12`, the composite z-score is 0.0375 in [1]; 0.0571 in assay [6]; -0.252 in assay [7]; 0.399 in assay [8]; 0.441 in assay [9]; 0.0046 in [10]. For the same molecule, the composite z-score in assay [12] was -0.286. Also, the z-score in assay [2] is 0.383 (inactive); in [3] it was 0.345 (inactive); in [4], -0.656 (inactive); in assay [5] it was -0.628 (inactive); in assay [11], 0.539 (inactive); in assay [13], -0.259 (inactive). Besides, the z-score in assay [14] was 0.072 (inactive); in [15], -0.466 (inactive); in assay [16], 0.182 (inactive); in assay [17] it was -0.404; in assay [18] it was -1.28 (inactive); in [19] it was 0.199 (inactive). In assay [20], the z-score was found to be 0.534.
Consider `CC(=O)OC[C@H]1O[C@@H](ON=C(C)CCC(=O)OC[C@H]2O[C@H](C#Cc3ccccc3)C=C[C@@H]2Oc2ccc(C)cc2)[C@H](OC(C)=O)[C@@H](OC(C)=O)[C@@H]1OC(C)=O`, for which the composite z-score was 0.428 in assay [1]; 0.29 in assay [6]; -0.082 in assay [7]; 0.513 in assay [8]; 0.461 in [9]; 1.19 in [10]. For the same molecule, in [12], the composite z-score is -0.265. The z-score in assay [2] was -1.1 (inactive); in [3] it was -0.238 (inactive); in assay [4] it was 2.19 (inactive); in [5] it was 0.725 (inactive); in assay [11], -0.446 (inactive); in [13], 2.56 (inactive). In addition, the z-score was 1.11 (inactive) in assay [14]; 0.63 (inactive) in [15]; 0.612 (inactive) in assay [16]; -0.635 in assay [17]; 1.04 (inactive) in assay [18]; 1.2 (inactive) in assay [19]. For the same molecule, the z-score in [20] was 1.38.
Consider `CCOC(=O)[C@H](Cc1ccccc1)NC(=O)CCC1CC(OC(=O)NCc2cccc3ccccc23)CC2(CCCC(COC(=O)NCCOc3ccccc3)O2)O1` (stereo not given in full), for which the composite z-score in assay [1] is -0.0525; in assay [6], 0.419; in [7] it was 0.0667; in assay [8], 0.0468; in [9], 1.47; in [10], 0.825. Moreover, in [12], the composite z-score is -0.0094. The z-score in [2] was -2.73 (inactive); in [3], -1.35 (inactive); in assay [4], -0.523 (inactive); in [5] it was 0.57 (inactive); in assay [11], -1.98 (inactive); in assay [13] it was -0.623 (inactive). The z-score in [14] was -0.824 (inactive); in assay [15], 0.48 (inactive); in assay [16], -1.33 (inactive); in [17], 1.01; in assay [18], 0.0124 (inactive); in [19], 0.762 (inactive). The z-score in assay [20] was 1.06.
